# Luciferase inh = inhibitors of firefly (Photinus pyralis) luciferase; P08659; purified P. pyralis luciferase, luminescence, biochemical; Potency, µM (highest dose often 115 µM), usual class: inhibitors; actives 2.5% (n = 76,000); note: nearly all actives have a fitted effect of over 65% in size
#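 Luminescence read by CCD imager after adding enzyme (10nM final) to wells holding compound, titrated in qHTS. Substrates 10uM each D-luciferin and ATP; buffer 50mM Tris acetate pH 7.5, 10mM Mg acetate, Tween-20, BSA.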
# HEK293 tox = kills HEK 293 cells; Potency, µM (series often up to 115 µM), without a hit: at the highest dose activity change, negative = cytotoxicity, actives largely listed as inhibitors; actives 6.6% (n = 94,000); HEK 293 viability, ATP luminescence (CellTiter-Glo), 48-72 h; note: nearly all actives have a fitted effect of over 60% in size
#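 HEK 293 cells at 250 cells/well were exposed to compounds by pintool transfer for 48 or 72 hr at 37 degree Celsius, 5% CO2. Viability was read as ATP-coupled luminescence with CellTiter-Glo after 10 min at room temperature.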
# NIH3T3 tox = kills NIH 3T3 cells; NIH 3T3 viability, CellTiter-Glo ATP luminescence, 48-72 h; Potency, µM (highest dose often 96.7 µM), inactives show top-dose activity change, negative = cytotoxicity, most hits filed as inhibitors; actives 4.3% (n = 94,000); AID 1345082; note: nearly all actives have a fitted effect of over 55% in size
#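 Cytotoxicity was measured by CellTiter-Glo ATP luminescence after 48 or 72 h compound exposure at 37 °C. Mouse NIH 3T3 fibroblasts were seeded at 400 cells/well and dosed by 23 nL pin transfer.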
# GPT2 inhibitor = inhibitors of human GPT2 alanine aminotransferase | Q8TD30 | Recombinant GPT2, coupled pyruvate oxidase/HRP Amplex Red fluorescence | Potency, µM (titrated, usually from 57.7 µM), for inactives: top-dose activity change, negative = inhibition, usual class: inhibitors | actives 0.25% (n = 100,000); note: nearly all actives have a fitted effect of over 60% in size
# Target sequence (Q8TD30 whole entry, looked up): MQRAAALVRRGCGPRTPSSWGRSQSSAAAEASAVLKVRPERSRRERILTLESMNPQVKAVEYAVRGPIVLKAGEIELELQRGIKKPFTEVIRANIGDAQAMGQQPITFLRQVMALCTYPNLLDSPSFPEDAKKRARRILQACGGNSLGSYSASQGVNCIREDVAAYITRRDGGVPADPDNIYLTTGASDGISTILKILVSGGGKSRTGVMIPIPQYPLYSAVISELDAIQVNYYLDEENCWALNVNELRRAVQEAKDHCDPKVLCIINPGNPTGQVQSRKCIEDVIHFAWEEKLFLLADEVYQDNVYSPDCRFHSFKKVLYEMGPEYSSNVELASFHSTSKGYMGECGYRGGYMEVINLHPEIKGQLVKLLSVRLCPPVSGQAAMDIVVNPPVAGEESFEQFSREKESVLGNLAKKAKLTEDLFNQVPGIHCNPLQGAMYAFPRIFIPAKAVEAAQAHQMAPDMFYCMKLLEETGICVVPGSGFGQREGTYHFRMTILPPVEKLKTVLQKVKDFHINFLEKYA
#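 Inhibition is scored from Amplex Red fluorescence generated when pyruvate oxidase and HRP act on pyruvate released by GPT2. Reactions contain 10ng/uL enzyme, 250uM a-KG and 2mM L-alanine and run 30 min at room temperature.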
# NPR1 antag = human Npr1 receptor antagonism; P16066; HEK293 hNpr1 GloSensor cGMP, ANP-stimulated luminescence; Potency, µM (series often up to 46.3 µM), inactives show at the top dose activity change, negative = inhibition, usual class: inhibitors; actives 1.6% (n = 76,000); AID 1347048; calls by dose curve; note: nearly all actives have a fitted effect of over 60% in size
#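 HEK293 cells stably expressing human Npr1 and cGMP GloSensor pGS-40F, loaded 2 h with 2% GloSensor reagent, given compound 30 min at room temperature. Luminescence read before and 20 min after 0.1 nM hNppA.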
# An asterisk follows results filed as active; i = inactive; u = inconclusive; x = not tested or not shown; ! = not confirmed by another sample; [ ] = dose if it differs, or a comment. An excerpt weighted towards active compounds, which were near 10% of everything screened. Unless noted, calls come from the whole dose curve; as a rule, active = well fitted curve in the direction sought with a large enough effect; inconclusive = small, poorly fitted or top-dose-only effect, or another doubt; inactive = no such curve, though single readings can be large; an effect the other way counts as inactive or inconclusive. % is set by controls: 0 for no effect and ±100 for the full control effect; potency is the fitted concentration of half-maximal effect.
SMILES,Luciferase inh,HEK293 tox,NIH3T3 tox,GPT2 inhibitor,NPR1 antag
c1ccc(-c2noc(-c3ccccc3OC3CNC3)n2)cc1,22µM*,u,28µM*,-5%,u
OCCc1ccc(Nc2cnc3ccc(-c4ccc(F)cc4)nn23)cc1,i,u,u,-24%[88.5 µM],-9%[70.6 µM]
Cc1nn2c(c1-c1cccc3cn[nH]c13)N(C(=O)COc1ccccc1C(N)=O)CCC2,i,i,25µM*,-14%[88.5 µM],-20%[70.6 µM]
Cc1ccccc1C(=O)N1CCN(c2cc(-c3ccc(F)cc3)[nH]n2)CC1,i,u,u,i,-21%
O=C(NC1CCN(Cc2cccc(-c3cccs3)c2)CC1)c1cccc(Cl)c1,x,20µM*!,u,i,x
NCc1cccc(-c2cccnc2)c1,x,-23%[230 µM],-13%[174 µM],4%[88.5 µM],x
COc1ccc2ccc(OCc3nc(C(=O)NCc4cnc(C)cn4)co3)cc2c1,i,u,u,i,-22%
COc1cc(F)ccc1-c1cc(C(=O)NCc2cccnc2)c2c(c1)N(C)CCO2,i,u,u,-8%[88.5 µM],-11%[70.6 µM]
O=C(NCCc1ccc(Cl)cc1)c1nc2cccnc2n(Cc2ccccc2)c1=O,x,89µM*,u,i,x
Cc1nn2c(c1-c1cccnc1N1CCOCC1)N(Cc1ccccc1F)CCC2,i,u,u,2%[88.5 µM],-18%[70.6 µM]
CC(C)NC(=O)N[C@H]1CCN2C(=O)c3cc(-c4ccc(F)cc4F)ccc3NC(=O)[C@H]12,i,u,-28%[174 µM],-26%[88.5 µM],-6%[70.6 µM]
Cc1cccc(C)c1-c1nc(C(=O)N(C)C)n2ccccc12,i,u,u,3%[88.5 µM],-18%[70.6 µM]
CCS(=O)(=O)c1ccc2oc([C@H]3CCN(Cc4ccc(OC)cc4)C3)nc2c1,i,63µM*,u,-17%[88.5 µM],u
O=C1Nc2ccccc2CC12CN(CC1CCOCC1)C2,x,3%[172 µM],i,-2%[88.5 µM],x
Cc1ccc(CNC(=O)C2CCN(C(=O)c3ncn4c3COC(c3ccccc3)C4)CC2)cc1 (configuration not stated),16µM*,8%,-1%,0%,-10%
CNC(=O)c1cc(C2CC2)nc2c1c(C1CCCN(C(=O)c3ccc(Cl)nc3)C1)nn2C (configuration not stated),x,-28%,u,x,x
Cc1ccc(C2=NC3(CCN(C(=O)Cc4ccc(Cl)cc4)CC3)ON2)cc1,i,-25%,-21%,i,-3%
COc1ccc(-c2c(C(=O)NC3CC3)nc3sccn23)cc1,x,1%[172 µM],-6%[138 µM],-8%[88.5 µM],x
COc1ccc(F)cc1-c1ccc(CN2CCC(NC(=O)c3ccc(Cl)cc3)C2)cc1 (configuration not stated),x,u,14µM*,x,x
O=C(Nc1ccccc1)N1CCCC1Cc1noc(-c2ccccc2)n1 (configuration not stated),x,u,u,i,x
COCCN1C(=O)CCc2cc(NC(=O)c3ccc(C)c(C)c3)ccc21,u,u,u,-24%,2%
CC(C)CNc1ccc2c(n1)C(C)(C(=O)NC(C)C)CN(Cc1ccccc1)C2 (configuration not stated),i,63µM*,35µM*,1%[88.5 µM],u
Cc1ccccc1-c1[nH]nc2ncc(-c3cccc(O)c3)nc12,i,u,u,0%[88.5 µM],-19%[70.6 µM]
O=S(=O)(c1ccc2c(c1)OCCO2)N1CC[C@@H]2COCCN(Cc3cccnc3)[C@@H]2C1,i,u,u,3%,-17%
Cc1ccccc1OCC(=O)N1CCc2c(nc3cc(-c4ccccc4Cl)[nH]n3c2=O)C1,i,u,u,i,-14%
SMILES,Luciferase inh,HEK293 tox,NIH3T3 tox,GPT2 inhibitor,NPR1 antag
CC(=O)c1cccc(NC(=O)CN2C(=O)NC3(CCC(C(C)(C)C)CC3)C2=O)c1 (configuration not stated),i,u,40µM*,i,0%
c1ccc(-c2noc(Nc3ccc4c(c3)OCCO4)n2)cc1,22µM*,40µM*,u,i,-29%
FC(F)(F)c1ccc2nc([C@H]3CCN(Cc4ccccn4)C3)[nH]c2c1,u,45µM*,u,-9%[88.5 µM],0%[70.6 µM]
C#CCNC(=O)c1cc(-c2ccc(Cl)cc2)nc2c1cnn2C,x,89µM*,u,-13%[88.5 µM],x
COc1cccc(CNC(=O)C2CCCN2C(=O)c2cccc(-c3cccc(OC)c3)c2)c1 (configuration not stated),x,u,u,5%,x
Cc1ccc(-c2noc(-c3nc(C4CC4)no3)n2)cc1,i,-3%,3%,i,1%
O=C(c1ccc(F)cc1)C1CCN(CCn2c(=O)[nH]c3ccccc3c2=O)CC1,x,x,x,4%,x
COc1cccc(OCc2nc3c(n2Cc2ccccc2)C(=O)N(CCOc2ccccc2)CCN3)c1,i,32µM*,20µM*,u,u
Cc1nn(C)c(C)c1S(=O)(=O)N1CCCC(C(=O)N2CCCn3nc(-c4ccc(F)cc4)cc3C2)C1 (configuration not stated),x,32µM*,u,-3%,x
CN1CCC(NC(=O)c2ccc3c(c2)n(Cc2ccc(F)cc2)c(=O)c2ccnn23)CC1,i,25µM*,22µM*,i,3%
COCCNC(=O)[C@H]1C[C@H](Oc2ccccc2)CN1C(=O)c1cccc(OC)c1,i,i,4%,-8%,-4%
COc1ccc(-c2cc(-c3ccc4c(c3)CNC4=O)cn3cncc23)cc1,u,u,u,-15%[88.5 µM],-4%[70.6 µM]
O=C(Cc1ccc(F)cc1)N1CCC2(C1)C(=O)N(CCc1ccccc1)c1ccccc12 (configuration not stated),i,45µM*,u,i,16%
O=C1NCCCCCCN(C(=O)c2ccco2)[C@H]2C[C@H](c3nc(Cc4ccccc4)no3)C[C@@H]12,i,u,u,0%,1%
COc1ccc(CC(=O)N2CCC3(C2)C(=O)N(CCc2ccccc2)c2ccccc23)cc1 (configuration not stated),i,40µM*!,u,1%,0%
COc1ccc(-c2cn3cc(C(=O)NCc4ccc(F)c(F)c4)nc3s2)cc1,x,13µM*,u,-13%,x
O=C(O)Cn1ccc2cc(OCC3CCN(C(=O)C4CCCC4)CC3)cnc21,i,3%[172 µM],100µM*,-5%[88.5 µM],0%[70.6 µM]
O=C1NC2(CCN(C(=O)c3ccc(F)cc3)C2)Oc2ccccc21 (configuration not stated),i,-25%[172 µM],-19%[138 µM],-3%[88.5 µM],0%[70.6 µM]
Cc1cccc(CN2CCC3(CC2)CC2C(=O)NCCN2C3)c1 (configuration not stated),i,-14%,-3%,i,1%
O=C1c2cnc(-c3ccc(Oc4ccccc4)cc3)nc2OCCN1CC1CC1,u,u,28µM*,-11%[88.5 µM],7.1µM*
CC(=O)N1CCC(N2C[C@H](O)C[C@H]2c2nc(-c3ccc(C(F)(F)F)cc3)no2)CC1,u,71µM*,u,i,-10%[70.6 µM]

# Compound activity: PubChem BioAssay, National Center for Advancing Translational Sciences (NCATS)
